Experimental data from PubChem BioAssay (Tox21).
Results filed as inconclusive are left out. Calls of active or inactive are those of the source. Unless noted, calls follow the shape of the dose curve; as a rule, active = well fitted curve in the direction sought with a large enough effect in the repeat runs; inconclusive = weak or mixed curves; inactive = no such curve, though single readings can be large; an effect the other way counts as inactive or inconclusive.

Legend:
[1] = qHTS assay to identify small molecule antagonists of the estrogen related receptor (ERR) signaling pathway from Tox21 library - cell viability counter screen (AID 1224834); also: nearly all actives have a fitted effect of over 30% in size
Outline: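 Fluorescence from CellTiter-Fluor gives the viability read-out, taken 30 min after reagent addition. Before that, ERR cells seeded 6 h earlier were incubated with compounds for 17.5 h at 37 C.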

[2] = biological target: Luciferin 4-monooxygenase (Photinus pyralis) (UniProt P08659); assay: qHTS assay to identify small molecule inhibitors of firefly luciferase (AID 1224835); also: nearly all actives have a fitted effect of over 25% in size
Chain of Luciferin 4-monooxygenase (Photinus pyralis) (P08659 whole entry, looked up): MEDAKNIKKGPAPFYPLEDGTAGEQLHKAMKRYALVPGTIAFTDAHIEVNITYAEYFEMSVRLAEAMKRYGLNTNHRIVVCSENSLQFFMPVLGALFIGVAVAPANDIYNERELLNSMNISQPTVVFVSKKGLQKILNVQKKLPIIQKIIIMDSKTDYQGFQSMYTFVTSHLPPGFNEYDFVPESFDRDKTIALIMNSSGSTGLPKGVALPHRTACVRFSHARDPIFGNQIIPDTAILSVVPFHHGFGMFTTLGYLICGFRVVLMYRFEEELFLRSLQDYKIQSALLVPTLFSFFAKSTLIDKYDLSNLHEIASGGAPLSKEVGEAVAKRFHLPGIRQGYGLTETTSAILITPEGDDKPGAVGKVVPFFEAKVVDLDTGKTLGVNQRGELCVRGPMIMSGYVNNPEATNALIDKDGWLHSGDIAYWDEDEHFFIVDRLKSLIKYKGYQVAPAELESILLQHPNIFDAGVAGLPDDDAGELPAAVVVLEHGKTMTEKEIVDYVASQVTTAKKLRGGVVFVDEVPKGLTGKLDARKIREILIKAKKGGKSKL
Outline: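 Biochemical qHTS: compounds run as interplate titrations against purified firefly enzyme, with D-luciferin and ATP each at its KM concentration. Light output recorded by CCD imaging.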

[3] = qHTS assay to identify small molecule agonists of the constitutive androstane receptor (CAR) signaling pathway - cell viability counter screen (AID 1224836); also: nearly all actives have a fitted effect of over 45% in size
Outline: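 Counter screen multiplexed with the CAR reporter readout: HepG2 cells co-transfected with hCAR and the CYP2B6-2.2kb construct receive a 15-concentration compound series and 0.75 uM PK11195 (final), then CellTiter-Fluor fluorescence is read after 23 h.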

[4] = qHTS assay to identify small molecule antagonists of the constitutive androstane receptor (CAR) signaling pathway - cell viability counter screen (AID 1224837); also: nearly all actives have a fitted effect of over 45% in size
Outline: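 HepG2-CYP2B6-hCAR cells, 2500/well, 4 hr pre-incubation; compound titration, 15 conc.; CITCO 50 nM final; 23 hr, 37 C/5% CO2; CellTiter-Fluor, fluorescence intensity.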

[5] = qHTS assay to identify small molecule antagonists of the estrogen related receptor signaling pathway with the pleiotropic PPARgamma coactivator (PGC) from Tox21 10K library - cell viability counter screen (AID 1224840; active = well fitted cell-killing curve with a large enough effect in the repeat runs, not every such curve was filed as active; also: nearly all actives have a fitted effect of over 40% in size)
Outline: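 PGC/ERR cells, 2,000/well; 6 h pre-incubation 37 C/5% CO2; cpd in DMSO via pin tool; 17.5 h 37 C; CellTiter-Fluor, 30 min; fluorescence.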

[6] = qHTS assay to identify small molecule antagonists of the estrogen related receptor signaling pathway with the pleiotropic PPARgamma coactivator (PGC) from Tox21 10K library (AID 1224841; call rule not given here; also: actives are mostly falling curves and most rising ones were filed inactive; nearly all actives have a fitted effect of over 50% in size)
Outline: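 PGC/ERR cell line, 2,000 cells/well; 6 h pre-incubation 37 C/5% CO2; compounds (DMSO) pinned in; 18 h, 37 C; One-Glo, 30 min RT; luminescence.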

[7] = qHTS assay to identify small molecule agonists of the estrogen related receptor signaling pathway with the pleiotropic PPARgamma coactivator (PGC) from Tox21 10K library (AID 1224842); also: nearly all actives have a fitted effect of over 15% in size
Outline: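 PGC/ERR reporter cell line, 2,000 cells per well, incubated 6 h at 37 C before 23 nL compound in DMSO was added. After 18 h at 37 C, One-Glo luminescence read following 30 min at room temperature.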

[8] = biological target: Thyrotropin receptor (Homo sapiens) (UniProt P16473); assay: qHTS assay to identify small molecule agonists of the thyroid stimulating hormone receptor (TSHR) signaling pathway (AID 1224843; calls by dose curve; also: nearly all actives have a fitted effect of over 45% in size)
Chain of Thyrotropin receptor (Homo sapiens) (P16473 whole entry, looked up): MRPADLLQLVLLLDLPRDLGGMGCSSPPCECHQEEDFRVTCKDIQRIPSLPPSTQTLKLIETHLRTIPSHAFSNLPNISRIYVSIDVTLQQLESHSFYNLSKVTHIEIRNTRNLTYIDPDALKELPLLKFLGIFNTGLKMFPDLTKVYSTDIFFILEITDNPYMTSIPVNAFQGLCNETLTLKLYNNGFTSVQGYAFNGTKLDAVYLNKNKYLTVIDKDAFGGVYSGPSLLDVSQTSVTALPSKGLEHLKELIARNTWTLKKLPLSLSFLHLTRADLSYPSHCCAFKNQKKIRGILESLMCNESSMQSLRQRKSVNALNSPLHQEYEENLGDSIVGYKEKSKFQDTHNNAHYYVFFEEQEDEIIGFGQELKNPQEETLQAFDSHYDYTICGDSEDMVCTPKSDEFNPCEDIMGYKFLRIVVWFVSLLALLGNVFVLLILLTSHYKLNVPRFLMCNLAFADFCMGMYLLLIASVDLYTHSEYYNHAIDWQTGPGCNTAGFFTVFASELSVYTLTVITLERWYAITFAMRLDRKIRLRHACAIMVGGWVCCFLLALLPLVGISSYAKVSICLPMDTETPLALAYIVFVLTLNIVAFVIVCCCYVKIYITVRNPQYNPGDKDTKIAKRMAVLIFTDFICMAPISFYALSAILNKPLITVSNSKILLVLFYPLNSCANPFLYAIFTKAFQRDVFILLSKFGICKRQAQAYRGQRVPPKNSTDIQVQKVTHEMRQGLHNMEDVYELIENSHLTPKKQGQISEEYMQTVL
Outline: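 TSHR-HEK293 cells in agonist mode, 30 min room-temperature step, then cAMP measured by competitive HTRF (cAMP-d2 with anti-cAMP cryptate) after 1 h at room temperature. Tested at 15 concentrations in triplicate.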

[9] = qHTS assay to identify small molecule agonists of the hypoxia (HIF-1) signaling pathway - cell viability counter screen (AID 1224844; calls by dose curve; also: nearly all actives have a fitted effect of over 50% in size)
Outline: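 ME-180 HRE-bla cells, 2,000/well, 0.5% dialyzed FBS; 5 hr settle, 17 hr compound at 37C/5% CO2; CCF4-AM reporter read first, then CellTiter-Glo luminescence after 30 min RT.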

[10] = qHTS assay to identify small molecule agonists of H2AX (AID 1224845; active = well fitted activation curve with a large enough effect in the signal ratio in the repeat runs, not every such curve was filed as active; the % refers to the signal ratio)
Outline: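 Wild-type CHO-K1 cells, plated overnight, exposed 3hr at 37C to 15 concentrations (0.76% DMSO final). Lysed, then HTRF anti-pH2AX (S139) cryptate and anti-H2AX-d2 antibodies, 24 hr room temperature; 665/620 nm emission read.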

[11] = qHTS assay to identify small molecule agonists of the hypoxia (HIF-1) signaling pathway (AID 1224846; active = well fitted activation curve with a large enough effect in the signal ratio in the repeat runs, not every such curve was filed as active; the % refers to the signal ratio)
Outline: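 Cell line: CellSensor HRE-bla ME-180; 2,000 cells/well; 0.5% dialyzed FBS; 5 h preincubation; DMSO compound pin transfer; 17 h, 37C, 5% CO2; CCF4-AM added; bla FRET signal scored for activation.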

[12] = qHTS assay to identify small molecule agonists of H2AX - cell viability counter screen (AID 1224847; calls by dose curve; also: top concentration of the series differs between compounds; nearly all actives have a fitted effect of over 30% in size)
Outline: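 We seed wild-type CHO-K1 cells overnight, treat them for 3 hr at 37C with compounds in 15-concentration series, and quantify remaining viability by CellTiter-Glo luminescence.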

[13] = qHTS assay to identify small molecule antagonists of the estrogen related receptor (ERR) signaling pathway from Tox21 library (AID 1224848); also: nearly all actives have a fitted effect of over 50% in size
Outline: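 ERR reporter cell line (from NTP) seeded 2,000 cells/well, rested 6 h at 37 C/5% CO2, then pin-dosed with compounds in DMSO. After 18 h at 37 C, ONE-Glo added; luminescence read after 30 min at room temperature.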

[14] = qHTS RealTime-Glo MT Cell Viability Assay in HepG2 cells - 24 hour (AID 1224867); also: nearly all actives have a fitted effect of over 50% in size
Outline: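 HepG2 suspension premixed with RealTime-Glo reagents is plated at 600 cells per well and left 5 h at 37 C/5% CO2. Compounds in DMSO then go in, and bioluminescence reflecting viable cell number is recorded over 40 h.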

[15] = qHTS RealTime-Glo MT Cell Viability Assay in HEK293 cells - 32 hour (AID 1224868)
Outline: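 Reads taken at 0, 8, 16, 24, 32 and 40 h from the same wells. HEK293 cells (600/well) carried RealTime-Glo reagents from seeding, with compound added after a 5 h settle at 37 C.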

[16] = A CellTox Green Cytotoxicity Assay to monitor cytotoxicity in HEK293 cells - 0 hour (AID 1224869); also: nearly all actives have a fitted effect of over 50% in size
Outline: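 Nonlytic real-time cytotoxicity: HEK293 + CellTox Green reagent plated, 5 h preincubation, pintool compound addition (23 nL in DMSO), 37 C for 40 h, fluorescence measured at successive time points.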

[17] = qHTS RealTime-Glo MT Cell Viability Assay in HepG2 cells - 40 hour (AID 1224870); also: nearly all actives have a fitted effect of over 50% in size
Outline: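 HepG2 cells (600/well) mixed with RealTime-Glo MT reagent, settled 5 h at 37 C/5% CO2 before compound addition. Nonlytic NanoLuc luminescence from viable-cell prosubstrate reduction read repeatedly during 40 h treatment at 37 C.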

[18] = qHTS assay to identify small molecule agonists of the estrogen related receptor (ERR) signaling pathway from Tox21 library (AID 1224849; calls by dose curve; also: nearly all actives have a fitted effect of over 15% in size); details: ERR reporter cell line, ONE-Glo luciferase, 18 h
Outline: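 ERR cells, 6 h pre-incubation 37 C/5% CO2; cpd in DMSO pinned; 18 h 37 C; ONE-Glo added, 30 min RT; luminescence read. Agonist mode, qHTS.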
% is scaled to controls: 0 for no effect and ±100 for the full control effect.

NNCCO
inactive: Potency [1] | Potency [2] | Potency [3] | Potency [4] | Potency [5] | Potency [6] | Potency [7] | Potency [8] | Potency [9] | Potency [10] | outcome [11] | Potency [12] | Potency [13] | Potency [14] | Potency [15] | Potency [16] | Potency [17]

C[C@H]1[C@@H]2Cc3ccc(O)cc3[C@@]1(C)CCN2C
inactive: Potency [1] | Potency [2] | Potency [3] | Potency [4] | Potency [5] | Potency [6] | Potency [7] | Potency [9] | Potency [10] | outcome [11] | Potency [12] | Potency [13] | activity change, positive = activation ([18]; at 240 µM (top of the series)) 8.81% | Potency [14] | Potency [15] | Potency [17]

O=C1NC(=O)C(=O)C(=O)N1
inactive: Potency [1] | Potency [2] | Potency [3] | Potency [4] | Potency [5] | Potency [10] | outcome [11] | Potency [12] | Potency [14] | Potency [15] | Potency [16] | Potency [17]

Oc1cccc(Cl)c1
inactive: Potency [1] | Potency [2] | Potency [3] | Potency [4] | Potency [5] | Potency [6] | Potency [7] | Potency [9] | Potency [10] | outcome [11] | Potency [12] | Potency [13] | activity change, positive = activation ([18]; at 92.4 µM (top of the series)) 1.9% | Potency [14] | Potency [15] | Potency [16] | Potency [17]

CN(C)N
inactive: Potency [1] | Potency [2] | Potency [3] | Potency [4] | Potency [5] | Potency [9] | Potency [10] | outcome [11] | Potency [12] | Potency [14] | Potency [15] | Potency [16] | Potency [17]

CCCC[N+](CCCC)(CCCC)CCCC
inactive: Potency [1] | Potency [2] | Potency [3] | Potency [4] | Potency [5] | Potency [7] | Potency [10] | outcome [11] | Potency [12] | Potency [13] | activity change, positive = activation ([18]; at 92.4 µM (top of the series)) -11.1% | Potency [14] | Potency [16] | Potency [17]

CCC1CCC(=O)O1 (stereo not drawn)
inactive: Potency [1] | Potency [2] | Potency [3] | Potency [4] | Potency [5] | Potency [8] | Potency [9] | Potency [10] | outcome [11] | Potency [12] | Potency [14] | Potency [15] | Potency [16] | Potency [17]

CN(C)C(=O)Nc1cccc(OC(=O)NC(C)(C)C)c1
inactive: Potency [1] | Potency [2] | Potency [3] | Potency [4] | Potency [6] | Potency [7] | Potency [8] | Potency [10] | outcome [11] | Potency [12] | activity change, positive = activation ([18]; at 92.4 µM (top of the series)) -15.7% | Potency [15] | Potency [16] | Potency [17]

NC(=S)c1c(Cl)cccc1Cl
inactive: Potency [1] | Potency [2] | Potency [3] | Potency [4] | Potency [10] | outcome [11] | Potency [12] | Potency [14] | Potency [15] | Potency [16] | Potency [17]
